# Measurements: PubChem BioAssay (NCATS)
# Values joined by “and” are separate entries in the source; they are usually repeats but may differ in a detail not shown here. Identical values can stand only once. Records with an inconclusive call do not appear. Unmarked numbers belong to inactive results. Active and inactive are the calls of the source. Unless noted, the call rests on the fitted dose curve; in most records, active means well fitted curve in the direction sought with a large enough effect in the repeat runs; inconclusive means weak or mixed curves; inactive means no such curve, though single readings can be large; an effect the other way counts as inactive or inconclusive.
# Experiment: qHTS assay for small molecule agonists of the antioxidant response element (ARE) signaling pathway measured by Nrf2-dependant transcriptional activity (AID 720636);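 further: HepG2 cells with an ARE-driven luciferase reporter; % of control where 0% means no effect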
# Conditions: ARE-luc HepG2, Nrf2 luciferase reporter, 16 h; series mostly up to 92.4 µM
# In short: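 First, ARE-luc HepG2 cells attached for 6 hr at 37 C in 1% dialyzed FBS medium. Next, compound or DMSO was added and incubated 16 hr. Finally, ONE-Glo reagent was added and luminescence measured after 30 min.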
row,SMILES,Potency
1,CC(C)CCCCCCCCCCCCCCC(=O)O,inactive
2,CCCCCCCCCCCCc1ccccc1,inactive
3,C=CCOc1nc(OCC=C)nc(OCC=C)n1,inactive
4,CCOC(=O)c1ccccc1C,inactive
5,CCCCCCCCCCCC[N+](C)(C)C,inactive
6,CCCC/C=C\CCCCCCCCCC=O,inactive
7,CCCCCCCCCCCCN,inactive
8,CCC(O)OCCCOC (stereo not drawn),inactive
9,CCCCCCCCCCCCCCC,inactive
10,CC(C)(N=C=O)c1cccc(C(C)(C)N=C=O)c1,inactive
11,CC(C)C(=O)OC(=O)C(C)C,inactive
12,CC1=CC(=O)CC(C)(C)C1,inactive
13,CCCCCCCC[Si](OCC)(OCC)OCC,inactive
14,CCCCCCCCCCCCCCCO,inactive
15,COc1cc(Cl)c(OC)cc1N,inactive
16,O=S(=O)(O)c1cc(S(=O)(=O)O)c2c(N=Nc3ccccc3)c(O)ccc2c1,inactive
17,CC(C)CCCCOC(=O)c1ccccc1C(=O)OCCCCC(C)C,inactive
18,COC(=O)CCSCCC(=O)OC,inactive
19,CC(C)(C)[C@H](O)[C@H](Cc1ccc(Cl)cc1)n1cncn1,inactive
20,CCOCCOCCOC(C)=O,inactive
21,CCOCCOCCOCC,inactive
22,CCOc1ccc(NC(=O)OC(C)C)cc1OCC,inactive
23,CC(C)Nc1nc(N)nc(Cl)n1,inactive
24,CCC(C)OC(=O)N1CCCCC1CCO (stereo not drawn),inactive
25,CCCCCCCCCC(=O)OC,inactive

# Experiment: qHTS assay for small molecule agonists of the antioxidant response element (ARE) signaling pathway measured by Nrf2-dependant transcriptional activity - cell viability counter screen (AID 720653); further: potency means the concentration at half of the fitted maximal effect; on max response: on the % scale 0 is the no-effect control and ±100 the full control effect
# Conditions: ARE-bla HepG2 viability, CellTiter-Glo ATP luminescence, 16 h; max response: hits give low values
# In short: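 Cytotoxicity counter screen: intracellular ATP quantified by CellTiter-Glo luminescence in the same ARE-bla HepG2 plates, after 16 h compound exposure and a 2 h beta-lactamase substrate step.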
SMILES,max response,Potency
CC(C)CCCCCCCCCCCCCCC(=O)O,4.34%,
CCCCCCCCCCCCc1ccccc1,-12.7%,
C=CCOc1nc(OCC=C)nc(OCC=C)n1,1.36%,
CCCCCCCCCCCC(=O)OC,,35.5 µM (active)
CCOC(=O)c1ccccc1C,0.0878%,
CCCC/C=C\CCCCCCCCCC=O,-12.8%,
CCC(O)OCCCOC (stereo not drawn),4.51%,
C=CCCCCCCCCCC,-1.98%,
CCCCCCCCCCCCCCC,10.3%,
Oc1ccc(C(c2ccc(O)cc2)C(Cl)(Cl)Cl)cc1,-3.02%,
CC(C)(N=C=O)c1cccc(C(C)(C)N=C=O)c1,-5.26%,
CC(C)C(=O)OC(=O)C(C)C,-7.37%,
CC1=CC(=O)CC(C)(C)C1,-10.2%,
CCCCCCCC[Si](OCC)(OCC)OCC,5.53%,
CCCCCCCCCCCCCCCO,-7.38%,
COc1cc(Cl)c(OC)cc1N,1.98%,
O=S(=O)(O)c1cc(S(=O)(=O)O)c2c(N=Nc3ccccc3)c(O)ccc2c1,-9.68%,

SMILES,max response,Potency
CC(COc1ccc(C(C)(C)C)cc1)OS(=O)OCCCl (stereo not drawn),-25.1%,
CCOC(=O)C(C)Oc1ccc(Oc2nc3ccc(Cl)cc3o2)cc1 (stereo not drawn),6.64%,
CCOC(=O)NCCOc1ccc(Oc2ccccc2)cc1,-19.4%,
O=C(O)CCCCCCC(=O)O,-7.95%,
CC(C)CCCCOC(=O)c1ccccc1C(=O)OCCCCC(C)C,-11%,
COC(OC)(C(=O)c1ccccc1)c1ccccc1,5.37%,
CC(C)C[C@H](NC(=O)OCC1c2ccccc2-c2ccccc21)C(=O)O,-7.25%,
COC(=O)CCSCCC(=O)OC,1.34%,
CC(C)(C)[C@H](O)[C@H](Cc1ccc(Cl)cc1)n1cncn1,-1.92% and -9.33%,
CCOC(=O)[C@H](C)Oc1ccc(Oc2nc3ccc(Cl)cc3o2)cc1,0.626%,
COCCOCCOCCOC,1.56%,
CCOc1ccc(NC(=O)OC(C)C)cc1OCC,-3.59%,
CCCCCCC(C)(C)S,-9.96%,
CC(C)Nc1nc(N)nc(Cl)n1,-6.9% and -10.3%,
CCC(C)OC(=O)N1CCCCC1CCO (stereo not drawn),-23.7%,
CCCCCCCCCC(=O)OC,-16.8%,

# Experiment: qHTS assay for cell viability of HEK293 cells (AID 743288; active means well fitted curve in the direction sought with a large enough effect; an effect the other way counts as inactive or inconclusive; further: on the % scale 0 is the no-effect control and ±100 the full control effect; nearly all actives have a fitted effect of over 50% in size)
# Conditions: ATP luminescence (CellTiter-Glo), 18 h; max response: hits give low values
# In short: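 Parental HEK293 cells were seeded at 2,000 cells/well, rested at least 5 h at 37 C, then exposed to compounds in DMSO for 18 h at 37 C. Viability was read as ATP-dependent luciferase luminescence after 30 min at room temperature.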
row,SMILES,max response
1,CC(C)CCCCCCCCCCCCCCC(=O)O,-0.822%
2,CCCCCCCCCCCCc1ccccc1,2.81%
3,C=CCOc1nc(OCC=C)nc(OCC=C)n1,-0.661%
4,CCCCCCCCCCCC[N+](C)(C)C,-25.6%
5,CCCC/C=C\CCCCCCCCCC=O,3.95%
6,CCCCCCCCCCCCN,-1.85%
7,CCC(O)OCCCOC (stereo not drawn),-3.1%
8,CCCCCCCCCCCCCCC,-6.32%
9,Oc1ccc(C(c2ccc(O)cc2)C(Cl)(Cl)Cl)cc1,-13.2%
10,CC(C)(N=C=O)c1cccc(C(C)(C)N=C=O)c1,-12%
11,CC(C)C(=O)OC(=O)C(C)C,-4.79%
12,CC1=CC(=O)CC(C)(C)C1,-2.87%
13,CCCCCCCC/C=C\CCCCCCCCO,-11.8%
14,CCCCCCCC[Si](OCC)(OCC)OCC,0.144%
15,CCCCCCCCCCCCCCCO,-19.2%
16,COc1cc(Cl)c(OC)cc1N,-8.15%
17,O=S(=O)(O)c1cc(S(=O)(=O)O)c2c(N=Nc3ccccc3)c(O)ccc2c1,-12.7%
18,Cc1ccc(C(C)(C)C)c(O)c1,-6.81%

row,SMILES,max response
1,CC(COc1ccc(C(C)(C)C)cc1)OS(=O)OCCCl (stereo not drawn),-26.1%
2,CCOC(=O)C(C)Oc1ccc(Oc2nc3ccc(Cl)cc3o2)cc1 (stereo not drawn),2.68%
3,O=C(O)CCCCCCC(=O)O,-8.35%
4,CC(C)CCCCOC(=O)c1ccccc1C(=O)OCCCCC(C)C,-17.5%
5,COC(OC)(C(=O)c1ccccc1)c1ccccc1,-5.41%
6,CC(C)C[C@H](NC(=O)OCC1c2ccccc2-c2ccccc21)C(=O)O,-22.2%
7,COC(=O)CCSCCC(=O)OC,-5.77%
8,CC(C)(C)[C@H](O)[C@H](Cc1ccc(Cl)cc1)n1cncn1,-20.8% and -24.1%
9,CCOC(=O)[C@H](C)Oc1ccc(Oc2nc3ccc(Cl)cc3o2)cc1,-6.11%
10,COCCOCCOCCOC,-11.9%
11,CCCCCCC(O)CCCCCCCCCCC(=O)O (stereo not drawn),-10.3%
12,CCOCCOCCOC(C)=O,0.368%
13,CCOc1ccc(NC(=O)OC(C)C)cc1OCC,-5.68%
14,CCCCCCC(C)(C)S,-17.8%
15,CC(C)Nc1nc(N)nc(Cl)n1,-6.34% and -4.35%
16,CCC(C)OC(=O)N1CCCCC1CCO (stereo not drawn),-6.27%
17,CCCCCCCCCC(=O)OC,-11.5%
